# Rows were chosen to be rich in hits. Some 3% of all compounds tested hit in one or more screens of this group.
# CHT PAM: human CHT allosteric activation. B-score at 10 µM. CHT-expressing cells, membrane potential dye, choline EC20; hits give high values; LV-AA mutant CHT in HEK293 cells. hit rate 0.49% among 310,000;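 active = initial fluorescence not abnormally high and integrated response B-score, plate-corrected, over 3 SD above library mean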
# Target sequence (Q9GZV3 whole entry, looked up): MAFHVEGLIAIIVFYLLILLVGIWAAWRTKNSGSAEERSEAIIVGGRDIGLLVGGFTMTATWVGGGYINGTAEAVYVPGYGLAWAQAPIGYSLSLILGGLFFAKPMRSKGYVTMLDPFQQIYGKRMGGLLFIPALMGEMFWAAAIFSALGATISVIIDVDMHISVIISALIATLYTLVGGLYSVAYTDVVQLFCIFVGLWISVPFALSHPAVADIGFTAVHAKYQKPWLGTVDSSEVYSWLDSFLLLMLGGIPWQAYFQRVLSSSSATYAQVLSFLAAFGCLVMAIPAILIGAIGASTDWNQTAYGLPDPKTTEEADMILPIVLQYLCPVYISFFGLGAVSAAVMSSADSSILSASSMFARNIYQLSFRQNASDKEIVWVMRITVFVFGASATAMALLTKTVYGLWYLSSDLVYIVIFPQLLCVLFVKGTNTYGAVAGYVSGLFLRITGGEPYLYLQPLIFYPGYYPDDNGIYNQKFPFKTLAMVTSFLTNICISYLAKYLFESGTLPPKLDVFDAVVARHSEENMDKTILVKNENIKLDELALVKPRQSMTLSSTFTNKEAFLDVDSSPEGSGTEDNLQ
# NALP3 yeast inh: NALP3 inhibition in yeast. Yeast reconstituted NLRP3/ASC/caspase-1, beta-gal luminescence, 24 h. inhibition, % at 10 µM. hit rate 0.39% among 330,000. AID 2825;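 active = inhibition of 50% or more; inactive = inhibition below 50%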
# CHT block: inhibits the human high affinity choline transporter; hit rate 0.86% among 310,000; Q9GZV3; CHT-expressing cells, membrane potential dye, choline response; hits give low values; B-score at 10 µM;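 active = B-score over 3 SD under the library average, and starting fluorescence ratio not unusually high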;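 note: choline stimulus applied at its EC90 after an EC20 pre-addition; B-score computed on integrated fluorescence ratio after choline addition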
# SUMO Mot1 rescue: blocks SUMOylation pathway, rescuing yeast Mot1-301 growth | growth rescue, % at 18.8 µM | S. cerevisiae Mot1-301 growth rescue, ATP luminescence, 38.5C; percent above DMSO median, 100 means doubled | hit rate 1% among 320,000;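 active = every valid replicate shows activation above 250% relative to neutral control wells; inactive = the rest, any valid replicate at or below 250%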
# A1 inh: inhibitors of the anti-apoptotic protein A1, read as caspase activation | MEF A1-2A-BIM cells, Caspase-Glo 3/7 luminescence, 3 h; percent of clofoctol response, vehicle zero | AID 2462 | caspase activation, % (test concentration not listed) | hit rate 0.066% among 330,000;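 active = over half of replicate activation scores above 10%, or exactly half above 10 with the replicate mean above 10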
# NALP1 yeast inh: inhibitors of NALP1 inflammasome in yeast | S. cerevisiae NALP1/ASC/caspase-1 growth, X-gal OD620, 72 h | inhibition, % at 10 µM | hit rate 0.61% among 280,000; in the data active = inhibition mostly above about 24%, no sharp cut-off; inactive = mostly below about 32%
# CHT act confirm: confirmation of human choline transporter (CHT) activators. shares compounds with CHT PAM. CHT-expressing cells, membrane potential dye fluorescence (FDSS); % of choline EC20–EC90 response window; HEK293 expressing CHT LV-AA mutant; choline added at its EC20. activation, % at 10 µM. hit rate 91% among 2,500;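 active = primary screen active, with duplicate mean activation above negative control mean plus 3 SD, cut at about 11% in these data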
# HEK293 MP dye: activity in parental HEK293 cells lacking CHT; shares compounds with CHT PAM; membrane potential dye fluorescence (FDSS); measured after EC20 choline addition; ratio readout change at 10 µM, hits read low; hit rate 62% among 2,500; AID 623908;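 active = duplicate-averaged ratio beyond 3 SD from buffer wells, up or down, though filed actives are nearly all decreases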
# Numbers stand for hits; . = inactive; / = no result given.
SMILES,CHT PAM,NALP3 yeast inh,CHT block,SUMO Mot1 rescue,A1 inh,NALP1 yeast inh,CHT act confirm,HEK293 MP dye
CCCCNC(=NCc1cccc(C(F)(F)F)c1)Nc1ccccc1,12,.,.,.,.,.,18,.
Cc1cc(C)c(C#N)c(SCc2cn3ccccc3n2)n1,6.5,.,.,.,.,.,51,-46
Cc1cc(C)n2nc(C(=O)Nc3ccc(S(=O)(=O)N4CCCCC4)cc3)nc2n1,.,.,.,.,.,.,22,-24
Cc1ccc(CNC(=O)c2ccc(CNc3c(N4CCCC4)c(=O)c3=O)cc2)cc1,.,.,.,.,.,.,/,/
COC(=O)/C(C#N)=C/c1c(N2CCN(C)CC2)nc2ccccn2c1=O,7.3,.,.,.,.,.,47.9,-55.6
COc1ccc(CCN(C)C2CCCN(S(=O)(=O)c3ccccc3)C2)cc1OC (configuration not stated),.,.,.,.,.,.,/,/
O=C(Nc1cccc(NC(=O)c2ccco2)c1)c1cccc(Br)c1,.,.,.,.,.,.,/,/
NS(=O)(=O)c1ccc(NC(=O)c2ccc3nccnc3c2)cc1,7.5,.,.,.,.,/,39,-27
CCOc1cccc2sc(N(CCN(C)C)C(=O)c3ccc4ccccc4c3)nc12,9.5,.,.,.,.,.,25,-78
Cn1c(=O)c(=O)n(C)c2cc(N3CCCCC3)c(NS(=O)(=O)c3ccc([N+](=O)[O-])cc3)cc21,10.3,.,.,.,.,.,51.6,-47.4
CC1CCCCC12NC(=O)N(CC(=O)NCCc1c[nH]c3ccccc13)C2=O (configuration not stated),/,.,/,.,.,/,/,/
C=CCN1CCN(C(c2cc(OC)ccc2OC)c2nnnn2CC2CCCO2)CC1 (configuration not stated),6.3,.,.,.,.,.,16,.
CN(C)CCNc1ncnc2ccccc12,.,.,.,.,/,.,18,-53
Cc1ccc(C(CCNC(C)c2cccs2)c2ccco2)cc1 (configuration not stated),.,.,.,.,.,.,12,.
CC(C)CCN1C(Nc2ccccc2)=NC[C@@H]1Cc1ccccc1,6.97,.,.,.,.,.,20.9,.
OC(CSc1ccccc1Cl)CN1CCN(c2ccccc2F)CC1 (configuration not stated),.,.,.,.,.,.,/,/
CN1CCc2c(sc(NC(=O)c3cc(Cl)sc3Cl)c2C(N)=O)C1,.,.,.,.,.,.,21.6,.
COc1ccc(S(=O)(=O)Nc2ccc(-c3ccc4nncn4n3)cc2)c(OC)c1,.,.,.,.,.,/,/,/
O=C(O)c1ccccc1C(=O)N1CCN(c2cccc(Cl)c2)CC1,.,.,.,.,.,.,/,/
CCOc1ccc(S(=O)(=O)NCc2ccco2)c2ccccc12,.,.,.,.,.,.,17,.
Cc1cccc(-n2c(C)c(C)c3c(N)ncnc32)c1,.,.,.,.,.,.,/,/
CC1(C)Cc2c(sc3c2C2=NCCN2C=N3)CO1,9.3,.,.,.,.,/,75,-63
CCN(C[C@H]1N[C@@](Cc2ccccc2)(C(=O)OC)[C@H]2C(=O)N(C)C(=O)[C@@H]12)C(=O)NC(C)C,/,.,/,.,.,/,/,/
NC(=O)CC(NC(=O)c1cccc(Br)c1)c1ccc(N2CCCCCC2)c([N+](=O)[O-])c1 (configuration not stated),.,.,.,.,.,.,/,/
CN1CCc2c(sc(NC(=O)c3ccc(S(=O)(=O)N4CCOCC4)cc3)c2C(N)=O)C1,6.57,.,.,.,.,/,66.9,-62.7
SMILES,CHT PAM,NALP3 yeast inh,CHT block,SUMO Mot1 rescue,A1 inh,NALP1 yeast inh,CHT act confirm,HEK293 MP dye
CNC(=O)Nc1cccc(-c2cc(-c3c(Cl)cccc3Cl)no2)c1,.,.,.,.,.,.,/,/
CCOC(=O)C1(Cc2ccccc2C(F)(F)F)CCN(Cc2ccon2)CC1,6.95,.,.,.,.,.,20.3,.
CCCc1cc(=O)oc2cc(OCC(=O)NCCCN3CCOCC3)ccc12,.,.,.,.,.,.,37,-35
O=C(c1ccc2c3n(nc2c1)-c1ccccc1CO3)N1CCOCC1,.,.,.,.,.,.,/,/
O=C(O)c1cccc(OS(=O)(=O)c2cc(Br)ccc2Br)c1,/,.,/,.,.,/,/,/
O=C(CCCCCNC(=O)N1CCn2c1nc1ccccc12)NCc1ccc(F)cc1,.,.,.,.,.,.,/,/
COC(=O)c1ccc2c(=O)n(CCCN3CCOCC3)c(=S)[nH]c2c1,.,.,.,.,.,.,24,-40
CC[n+]1c(/C=C/Nc2ccccc2)sc2ccccc21,.,.,.,.,.,.,46,-51
COc1ccc(C)cc1Nc1c2c(nc3ccccc13)CCC2,6.8,.,.,.,.,.,36,-27
COc1ccc(/C=C2\Oc3cc(OCC(N)=O)ccc3C2=O)cc1OC,6.24,.,.,.,.,.,46.0,-37.3
CC[C@@H]1[C@H]2CCCC(=O)N3CC[C@@H](C[C@@H]1OC(=O)Nc1ccccc1)[C@@H]23,.,.,.,.,.,.,/,/
CCN(C(=O)COC(=O)/C=C/c1ccco1)c1c(N)n(Cc2ccccc2)c(=O)[nH]c1=O,/,/,/,.,.,/,/,/
COc1ccc(C(c2nnnn2CC2CCCO2)N2CCC(C(N)=O)CC2)cc1 (configuration not stated),.,.,.,.,.,.,.,.
Clc1ccc(SCc2cn3ccccc3n2)cc1,.,.,.,.,.,.,/,/
CCn1c(=O)c2sccc2n(CC(=O)NCCC2=CCCCC2)c1=O,.,.,.,.,.,.,/,/
COc1cccc(CNCc2cccnc2)c1OCc1ccccc1,.,.,.,.,.,.,/,/
COc1cc(-c2noc(C)c2/C=C/c2ccc(N)cc2)cc(OC)c1OC,10.1,.,.,.,.,.,42.3,.
COc1ccccc1N1CCN(CC(=O)Nc2nc(C)c(C(=O)N(C)C)s2)CC1,.,.,.,.,.,.,/,/
COc1cc(C(=O)Nc2sc3c(c2C(=O)NCc2ccco2)CCCC3)cc(OC)c1OC,7.6,.,.,.,.,.,.,.
O=C(N[C@@H]1CCC(=O)N(CC[C@H](Oc2ccccc2)c2ccccc2)CC1)OCc1ccccc1,.,.,.,.,.,.,25,.
CCN1CCN(c2nc(-c3ccccn3)nc3ccccc23)CC1,.,.,.,/,.,.,57,-92
CC1CCc2c(cnc3ncnn23)C1 (configuration not stated),.,.,.,.,.,/,/,/
